Compound activity deposited in PubChem by National Center for Advancing Translational Sciences (NCATS).
In the library only some 11% were active in any assay of this set; here they are far more common.
PNC assembly inh = blocks assembly of the perinucleolar compartment; PC3M PTB-GFP, PNC prevalence imaging, 16 h; active compounds read low; activity change (PNC), negative = inhibition, % at 10 µM; 3.1% of 140,000 active; AID 2417;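 active = readout at or below -70, meaning at least 70% loss of cells showing the perinucleolar compartment, a nuclear body marking cancer cells; inconclusive = readout between -30 and a set limit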
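Read-out is percentage of cells bearing a perinucleolar compartment, from automated 20x imaging of fixed, Hoechst-stained PC3M PTB-GFP cells. Cells were seeded 4 h, then exposed 16 h to compound (23 nl of library stock) in duplicate plates.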
ALDH1A1 block = inhibitors of human aldehyde dehydrogenase 1A1; 7.3% of 220,000 active; Purified ALDH1A1, NADH fluorescence, propionaldehyde substrate; Potency, µM (doses to about 75.3 µM), usual class: inhibitors; AID 1030
Target sequence (P00352 whole entry, looked up): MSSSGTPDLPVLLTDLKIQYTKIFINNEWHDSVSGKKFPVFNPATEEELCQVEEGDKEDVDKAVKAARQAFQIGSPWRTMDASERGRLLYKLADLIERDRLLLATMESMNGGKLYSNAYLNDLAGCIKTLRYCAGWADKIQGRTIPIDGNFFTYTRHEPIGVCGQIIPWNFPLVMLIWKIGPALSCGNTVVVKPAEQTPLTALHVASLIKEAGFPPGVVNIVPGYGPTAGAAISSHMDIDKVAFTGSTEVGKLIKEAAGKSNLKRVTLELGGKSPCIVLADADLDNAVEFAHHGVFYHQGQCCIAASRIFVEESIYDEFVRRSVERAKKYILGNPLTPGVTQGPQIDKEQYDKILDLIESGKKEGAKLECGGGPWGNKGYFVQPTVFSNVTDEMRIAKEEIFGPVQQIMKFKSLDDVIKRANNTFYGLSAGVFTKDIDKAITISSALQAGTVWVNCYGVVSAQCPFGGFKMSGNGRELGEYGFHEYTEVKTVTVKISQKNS
HPGD block = blocks human HPGD enzyme activity; P15428; purified HPGD, NADH fluorescence kinetic, PGE2 substrate; Potency, µM, usual class: inhibitors; 4.3% of 150,000 active
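NADH formation kinetics: reaction with 30 uM PGE2 and 1 mM NAD+ (final), 20 nM enzyme, Tris-HCl pH 8 with Tween 20, after 15 min compound preincubation at room temperature. Fluorescence change, last versus first of five reads.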
Large screens that a line does not name were inactive. Unless noted, calls follow the shape of the dose curve; as a rule, active = well fitted inhibition curve with a large enough effect (not every such curve was filed as active); inconclusive = small, poorly fitted or top-dose-only effect, or another doubt; inactive = no such curve, though single readings can be large or run the other way.

O=C(COC(=O)c1cccs1)NCc1ccc2c(c1)OCO2	PNC assembly inh inconclusive, ALDH1A1 block inconclusive
Cc1nnc(N/N=C/c2ccc(-c3ccccc3F)o2)n1N	none (no result: PNC assembly inh, HPGD block)
O=C(O)c1cn(-c2ccc(F)cc2)c(=O)c2ccccc12	none (no result: PNC assembly inh, HPGD block)
C=CCNC(=O)COc1ccc(Br)cc1Cl	PNC assembly inh -114, HPGD block inconclusive
C[C@]12CCC(=O)C=C1CCC1C2C(O)C[C@]2(C)C1CC[C@]2(O)C(=O)COC(=O)CCC(=O)O (stereo partly drawn)	none (no result: PNC assembly inh)
Cc1ccc(S(=O)(=O)NC(=O)Nc2cc(C)ccc2F)cc1	ALDH1A1 block 28.2µM
Cc1cc(C(C)(C)C)cc(S(=O)(=O)NCC(=O)O)c1C	ALDH1A1 block 8.9µM
CC1CN(C(=O)CSc2nnc3c(Cl)cc(Cl)cn23)CC(C)O1 (stereo not drawn)	none
O=C(NCCN1CCOCC1)c1cc2cc([N+](=O)[O-])ccc2s1	none (no result: PNC assembly inh, HPGD block)
CNC(=O)NC(=O)C(C)Oc1ccccc1F (stereo not drawn)	none (no result: PNC assembly inh, HPGD block)
COc1ccc(NC(=O)C2CCN(Cc3cnn(-c4ccccc4)c3-n3cccc3)CC2)cc1OC	ALDH1A1 block inconclusive
COc1ccc(OC)c(NC(=O)C2CCN(Cc3cnn(-c4ccccc4)c3-n3cccc3)CC2)c1	PNC assembly inh -88
COc1ccccc1CNC(=O)C1COc2ccccc2O1 (stereo not drawn)	HPGD block 16µM
Cc1ccc(NC(=O)C2CCCN(S(=O)(=O)c3cccs3)C2)cc1 (stereo not drawn)	none
CCC(CC)C(=O)c1c[nH]c(C(=O)NCc2ccncc2)c1	none (no result: PNC assembly inh, HPGD block)
Cc1ccc(-n2c(SCC3CNC(=O)O3)nnc2-c2ccccc2)cc1C (stereo not drawn)	ALDH1A1 block inconclusive
COc1ccc(N2C(C)=CS/C2=C(/C#N)c2nnc(N3CCOCC3)n2-c2ccccc2)cc1	ALDH1A1 block 22µM
O=C(NN1C(=O)C2C3C=CC(C3)C2C1=O)c1ccncc1 (stereo not drawn)	PNC assembly inh -113
COC(=O)c1cc(CNC(=O)c2cccc(Cl)c2)ccc1OC	PNC assembly inh -88.9
COc1ccc(N(CC(=O)NCCSCc2ccco2)S(=O)(=O)c2ccc(C)cc2)cc1	ALDH1A1 block 20µM (no result: PNC assembly inh, HPGD block)
CO/N=C/c1ccc(OC)c(Oc2nc(OC)cc(OC)n2)c1	none (no result: PNC assembly inh, HPGD block)
CCCCN(CCCC)CCNC(=O)CNC(=O)c1cccs1	PNC assembly inh inconclusive
CC(=O)OC[C@@H]1O[C@H](CCO/N=C\[C@@H](C)[C@H](OCc2ccccc2)C(C)C)C=C[C@@H]1OC(C)=O	none (no result: PNC assembly inh, HPGD block)
COc1cccc(CC2(CO)CCCN(Cc3cn[nH]c3-c3cc(C)ccc3C)C2)c1 (stereo not drawn)	none (no result: PNC assembly inh, HPGD block)
COc1ccc(O[C@H]2C=C[C@@H](c3ccccc3)O[C@H]2COC(=O)CC/C(C)=N/OCC[C@@H]2C=C[C@H](OC(C)=O)[C@H](COC(C)=O)O2)cc1	none (no result: PNC assembly inh, HPGD block)
COc1ccnc(N=CNOCc2ccc(F)cc2Cl)c1C#N	none
CCOC(=O)N1CCC(NC(=O)C2CCCN(C(=O)c3cc4sccc4n3C)C2)CC1 (stereo not drawn)	ALDH1A1 block inconclusive
O=C(OCc1c(Cl)cccc1Cl)c1ccncc1	none
COc1cccc([C@H]2Oc3ccc(OC)cc3/C(=N\O[C@@H](C)c3cn([C@H](CO)Cc4ccccc4)nn3)[C@@H]2O)c1	none (no result: PNC assembly inh, HPGD block)
S=C(NCc1cccnc1)Nc1ccc(Oc2ccccc2)cc1	ALDH1A1 block 32µM (no result: PNC assembly inh, HPGD block)
Cc1ccccc1OC(C)C(=O)NC1CCCC1 (stereo not drawn)	HPGD block 13µM
CCCn1c(C)nc2c(NC3CCN(Cc4ccccc4)C3)nc(C)nc21 (stereo not drawn)	none (no result: PNC assembly inh)
CC(=O)c1ccc(N2CCN(C(=O)c3ccc4c(=O)n(-c5ccccc5)c(=O)[nH]c4c3)CC2)cc1	PNC assembly inh -108, ALDH1A1 block 14µM
O=C(NCCC1=CCCCC1)C1CCCN(c2nc3ccccc3o2)C1 (stereo not drawn)	ALDH1A1 block inconclusive
COc1cccc(C(=O)CSc2nnnn2C2CCCCC2)c1	PNC assembly inh inconclusive, ALDH1A1 block 2.8µM
CN(C)C(CNC(=S)Nc1ccc(Cl)cc1)c1cccnc1 (stereo not drawn)	none (no result: PNC assembly inh, HPGD block)
CCN(CC)c1ccc(/C=N/N2CCOCC2)c(O)c1	ALDH1A1 block inconclusive
Cc1[nH]c(=S)c(C#N)c(C)c1C(=O)Nc1ccccc1	ALDH1A1 block inconclusive, HPGD block 22µM
Cc1nc(SC2CC(=O)N(c3ccc([N+](=O)[O-])cc3)C2=O)nc2c1CCCC2 (stereo not drawn)	ALDH1A1 block 1.8µM
O=C(CN1C(=O)CCC1=O)Nc1nc(-c2ccc(Oc3ccccc3)cc2)cs1	HPGD block 17.8µM
CCOC(=O)CSc1nnc(CSc2nc3sc4c(c3c(=O)[nH]2)CCC4)n1C	HPGD block 8.9µM
Cc1cccc(C(=O)NC(=S)NCc2cccnc2)c1	none
N[C@H](CS)C(=O)O	none (no result: PNC assembly inh, HPGD block)
CC(=O)NCc1cc(-c2nn(C)c(=O)c3ccccc23)ccc1C	PNC assembly inh inconclusive
CCCC[C@H]1C[C@@H]1[C@@H]1N(P(=O)(c2ccccc2)c2ccccc2)C[C@@](O)(c2ccccc2)CC12CC2	none (no result: PNC assembly inh)
COc1ccc(OCC(=O)O/N=C(\N)Cc2cccs2)cc1	none
Cn1c(/C=N/n2cnnc2)nc2ccccc21	ALDH1A1 block inconclusive, HPGD block inconclusive
O=C(NCCOc1ccccc1)c1n[nH]c(=O)c2ccccc12	PNC assembly inh inconclusive
